The values below come from PubChem BioAssay (NCI).

Structures are written as SMILES. The panel holds about 83,000 compounds, 20% with a hit somewhere; the sample as a whole holds those more often.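 96-well plates, one dose, 48 hours. Percent growth reported; active if below 10.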 Calls of active or inactive are those of the source.

For this assay, the system named is DU-145 prostate. The assay is described as follows: NCI-60 one-dose screen, 48 h (100 = growth as untreated, 0 = no growth, -100 = all killed). The settings on record: 10 µM unless noted.
With `O=C(/C=C/c1ccc(Cl)cc1)c1ccc(NC(=O)N2CCN(c3cc4c(cc3F)c(=O)c(C(=O)O)cn4C3CC3)CC2)cc1`, the growth is 98.5% (inactive).
Regarding `O=C(/C=C(/C=C/c1csc2ccccc12)OB(F)F)/C=C/c1csc2ccccc12`, the growth was 28.5% (inactive).
For `CN1CCN(C(=O)[C@]23CCC(C)(C)C[C@H]2C2=CC[C@@H]4[C@@]5(C)C/C(=C/c6cccnc6)C(=O)C(C)(C)[C@@H]5CC[C@@]4(C)[C@]2(C)CC3)CC1`, the growth was 71.6% (inactive).
Consider `CC1=CCC(OC(=O)C(C)(O)CCC(O)(C(=O)OC2(C)C=CC(O)(C(C)C)CC2)C(C)C)(C(C)C)CC1` (stereo not drawn), for which the growth was 113% (inactive).
Regarding `NC1=NN=C(N)C1=Cc1cc2ccccc2n2nnnc12`, the growth was 100% (inactive).
Next, `COc1ccc(NC(N)=NCCCOc2ccc(F)cc2)cc1`: 48.5% (inactive); `O=C1c2ccc3c4c(ccc(c24)C(=O)N1CCCNCc1ccccc1)C(=O)N(CCCNCc1ccccc1)C3=O`: -93.6% (active); `O=C(NCCNc1nccc(-c2c(-c3cccc(F)c3)nc3sccn23)n1)c1ccc(Cl)cc1`: 71% (inactive).
Next, `C=C1C(=O)O[C@H]2[C@H]1CC/C(COC(=O)NCCc1c[nH]c3ccc(OC)cc13)=C\CC[C@@]1(C)O[C@@H]21`: 10.6% (inactive); `COc1cc(CC(=O)c2ccc(O)c(OC)c2)ccc1O`: 108% (inactive).
Regarding `CCN(CC)c1ccc(/C=N/NC(=O)CSc2nc3ccccc3c(=O)n2CCc2ccc(S(N)(=O)=O)cc2)c(O)c1`, the growth was 31% (inactive).
Turning to `Cc1ccc(-n2c3c(c(-c4ccccc4)c2-c2ccccc2)C2=NCCN2C=N3)cc1`, the growth is 95% (inactive).
For `CN1CCN(C(=O)[C@]23CCC(C)(C)C[C@H]2C2=CC[C@@H]4[C@@]5(C)C/C(=C/c6ccncc6)C(=O)C(C)(C)[C@@H]5CC[C@@]4(C)[C@]2(C)CC3)CC1`, the growth is 68.4% (inactive).
Next, `C=C(C)[C@@H]1CC[C@]2(C(=O)N3CCN(C)CC3)CC[C@]3(C)[C@H](CC[C@@H]4[C@@]5(C)C/C(=C/c6cccnc6)C(=O)C(C)(C)[C@@H]5CC[C@]43C)[C@@H]12`: 74% (inactive); `N/C(=N\C(N)=N\c1nc2ccccc2s1)c1cccc(Cl)c1`: 89.6% (inactive); `CCOC(=O)Nc1ccc(-c2ccc3c(c2)NC(=O)/C3=C\c2ccc[nH]2)cc1`: 110% (inactive).
For `CCNC(=O)Oc1ccc(/C(=C(\C)c2ccccc2)c2ccc(OCCN(CC)CC)cc2)cc1`, the growth is 95.4% (inactive).
Next, `CCOC(=O)/C(C#N)=C1/NNC(=Nc2cccnc2)S1`: 105% (inactive).
To `COc1cccc(-c2nc3occn3c2-c2ccnc(NCCCNS(=O)(=O)c3ccc(C(F)(F)F)cc3)n2)c1` belongs 89.2% (inactive); to `CC(=O)Nc1ccc(-n2cnc3cc(-c4ccc(OCCN5CCCCC5)cc4)ccc32)cc1`, 89.3% (inactive).
To `Cn1ccnc1C(=O)/C=C/c1ccc(CC(=O)Nc2ccc(Cl)cc2)cc1` belongs 6.47% (active); to `C=CCN1C(=O)/C(=C/C(=O)OC)S/C1=N\NC(=O)c1cc2ccc1/C=C\c1ccc(cc1)/C=C\2`, 106% (inactive); to `COc1ccc(/C=C(\C#N)n2nc3cccc(F)c3n2)cc1`, 103% (inactive).
With `N/C(=N\C(N)=N\c1nc2ccccc2s1)c1cnccn1`, the growth was 28.2% (inactive).
`Cc1c(C(=O)NCCC(=O)NO)sc2ncnc(Nc3ccc(NC(=O)Nc4cccc(C(F)(F)F)c4)cc3)c12`: the growth is 105% (inactive).
`O=C(Nc1ccc(-c2ccc3c(c2)NC(=O)/C3=C\c2ccc[nH]2)cc1)NC1CC1`: the growth is 103% (inactive).
Next, `S=c1cc(S)c2cc(Br)ccc2[nH]1`: 105% (inactive); `CCCCOc1ccc(/C=N/Nc2cc(C)nc3ccc(Br)cc23)cc1`: 16.4% (inactive).
With `N/C(=N\C(N)=N\c1nc2ccccc2s1)c1ccnc(Br)c1`, the growth was 42.7% (inactive).
On to `COc1cc(NC(C)CCCNC(=O)CCC(=O)NCCCNCCCCCCCCNCCCNC(=O)CCC(=O)NCCCC(C)Nc2cc(OC)cc3cccnc23)c2ncccc2c1` (stereo not drawn), for which the growth is 66.7% (inactive).
On to `COc1cc2nc(-c3ccc(C(F)(F)F)cc3)cc(OCCCN3CCOCC3)c2cc1OC`, for which the growth was 41.5% (inactive).
In the case of `O=C(Cn1c[n+](CC(=O)c2ccc(-c3ccccc3)cc2)c2ccccc21)Nc1cccc2cccnc12`, the growth was 36.9% (inactive).
As for `CC(Oc1ccc(C(=O)O)cc1C(F)(F)F)c1ccc(Oc2ccccc2)cn1` (stereo not drawn), the growth is 111% (inactive).
Consider `O=C(Nc1ccc(F)cc1)Nc1ccc(NC(=O)c2cc(Cl)nc3ccccc23)cc1`, for which the growth is 57% (inactive).
As for `O=C(CCN1CCCC1)Nc1ccc2c(Nc3ccc(F)cc3)c3ccccc3nc2c1`, the growth was -46% (active).
To `CC(Sc1nc2ccccc2c(=O)n1CCc1ccc(S(N)(=O)=O)cc1)C(=O)Nc1ccc(Cl)cc1` (stereo not drawn) belongs 99.4% (inactive).
With `O=C(N/N=C/c1cc2ccccc2n2nnnc12)Nc1ccccc1`, the growth was 103% (inactive).
Next, `CC1(C)CC(=O)C2=C(C1)N(c1ccc(F)cc1F)C(N)=C(C#N)C2c1cc(Br)ccc1F` (stereo not drawn): 95.4% (inactive).
